{"source": "the supplement of paper PMC13380429"}
{"system": "Vero E6 infected with SARS-CoV-2", "assay": "morphology score (similarity to uninfected cells); higher = more like uninfected cells", "details": "24 h"}
{"compound": "COC(=O)CC[C@@H]1N=C(c2ccccn2)c2cc(Br)ccc2-n2c(C)cnc21", "note": "[remimazolam] (10 µM)", "morphology score": 0.132}
{"compound": "CC(C[N+](C)(C)C)OC(N)=O", "note": "(stereo not given) [bethanechol] (10 µM)", "morphology score": 0.0417}
{"compound": "CCCCOc1cc(C(=O)OCCN(CC)CC)ccc1N", "note": "[oxybuprocaine] (10 µM)", "morphology score": 0.0894}
{"compound": "O=C(O)c1cc2ccccc2s1", "note": "(10 µM)", "morphology score": 0.0676}
{"compound": "CC(=O)O[C@@H]1C[C@H]2C(C)(C)C(=O)C=C[C@]2(C)[C@H]2CC[C@@]3(C)[C@H](c4ccoc4)OC(=O)[C@H]4O[C@]43[C@@]21C", "note": "[gedunin] (10 µM)", "morphology score": 0.145}
{"compound": "CN1C(=O)C[C@@H](C(=O)N[C@@H](Cc2c[nH]cn2)C(=O)N2CCC[C@H]2C(N)=O)NC1=O", "note": "[taltirelin] (10 µM)", "morphology score": 0.0707}
{"compound": "OC[C@H]1O[C@@H](O[C@@H]2[C@@H](CO)OC(O)(CO)[C@H]2O)[C@H](O)[C@@H](O)[C@H]1O", "note": "(mixture of isomers) [lactulose] (10 µM)", "morphology score": -0.0368}
{"compound": "CCCc1c(OCC(O)COc2ccc3c(=O)cc(C(=O)O)oc3c2CCC)ccc(C(C)=O)c1O", "note": "(stereo not given) (10 µM)", "morphology score": 0.197}
{"compound": "CNC(=O)c1c(C)oc2cc(Oc3ncnc4cc(OC)c(OC)cc34)ccc12", "note": "[fruquintinib] (10 µM)", "morphology score": 0.0139}
{"compound": "CCC(CC)[C@H](NC(C)=O)[C@@H]1[C@H](O)[C@@H](C(=O)O)C[C@H]1NC(=N)N", "note": "[peramivir] (10 µM)", "morphology score": 0.00579}
{"compound": "COc1ccc(-n2nc(CCC(=O)N(C)O)cc2-c2ccc(Cl)cc2)cc1", "note": "[tepoxalin] (0.833333 µM)", "morphology score": 0.0433}
{"compound": "NS(=O)(=O)c1cc2c(cc1Cl)NC(CC1CCCC1)NS2(=O)=O", "note": "(stereo not given) [cyclopenthiazide] (10 µM)", "morphology score": 0.129}
{"compound": "C=CCN1CCc2cc(O)c(O)cc2[C@H](c2ccccc2)C1", "note": "(10 µM)", "morphology score": -0.0101}
{"compound": "O=C(OCCOCCO)c1ccccc1Nc1cccc(C(F)(F)F)c1", "note": "[etofenamate] (10 µM)", "morphology score": -0.0601}
{"compound": "O=C(O)c1ccccc1", "note": "[benzoic-acid] (10 µM)", "morphology score": 0.0363}
{"compound": "COc1ccccc1CC(=N)N1C[C@@H]2C(=O)CCC(c3ccccc3)(c3ccccc3)[C@@H]2C1", "note": "(10 µM)", "morphology score": -0.184}
{"compound": "NC12CC3CC(CC(C3)C1)C2", "note": "[amantadine] (10 µM)", "morphology score": -0.265}
{"compound": "O=C(NCC(=O)N1CCCC1)Nc1ccc2cnccc2c1", "note": "(10 µM)", "morphology score": 0.182}
{"compound": "CCOC(=O)[C@@](C)(N)Cc1ccc(O)c(O)c1", "note": "[methyldopate] (10 µM)", "morphology score": 0.0423}
{"compound": "CCCCC/C=C\\C=C\\CCCCCCCCC(=O)O", "note": "[trans-10,cis-12-conjugated-linoleic-acid] (10 µM)", "morphology score": 0.0778}
{"compound": "O=C(O)Cc1ccc(OCc2ccccc2)c(Cl)c1", "note": "[benzofenac] (10 µM)", "morphology score": -0.114}
{"compound": "Cn1nnc(-c2ccc(-c3ccc(N4C[C@H](CO)OC4=O)cc3F)cn2)n1", "note": "[tedizolid] (10 µM)", "morphology score": 0.127}
{"compound": "COc1cc(-c2ccc(=O)[nH]n2)ccc1OC(F)F", "note": "[zardaverine] (10 µM)", "morphology score": 0.289}
{"compound": "OCc1ccccc1O[C@@H]1O[C@H](CO)[C@@H](O)[C@H](O)[C@H]1O", "note": "[salicin] (10 µM)", "morphology score": 0.153}
{"compound": "C[C@@H](O)[C@H]1C(=O)N2C(C(=O)O)=C([C@H]3CCCO3)S[C@H]12", "note": "[faropenem] (10 µM)", "morphology score": 0.121}
{"compound": "CCN(CCCCOC(=O)c1ccc(OC)c(OC)c1)C(C)Cc1ccc(OC)cc1", "note": "(stereo not given) [mebeverine] (10 µM)", "morphology score": 0.178}
{"compound": "N#CC(C#N)=Cc1ccc(O)c(O)c1", "note": "[tyrphostin-AG-18] (10 µM)", "morphology score": 0.204}
{"compound": "C=C1C(=O)O[C@@H]2[C@H]3C(C)=CC[C@@]34O[C@@]4(C)CC[C@@H]12", "note": "[arglabin] (10 µM)", "morphology score": 0.144}
{"compound": "FCc1ccc(OCCOc2ccc(Cl)cc2Cl)c(Cl)n1", "note": "(10 µM)", "morphology score": -0.0669}
{"compound": "CNc1ccc([N+](=O)[O-])cc1-n1cnc(-c2ccc(C(F)(F)F)cc2)c1", "note": "(10 µM)", "morphology score": 0.117}
{"compound": "COc1ccc([C@@H]2CC(=O)c3c(O)cc(O[C@@H]4O[C@H](CO)[C@@H](O)[C@H](O)[C@H]4O[C@@H]4O[C@@H](C)[C@H](O)[C@@H](O)[C@H]4O)cc3O2)cc1O", "note": "[neohesperidin] (10 µM)", "morphology score": 0.00505}
{"compound": "O=C(/C=C/c1cccc(F)c1)NC1CC1", "note": "[cinflumide] (10 µM)", "morphology score": -0.00378}
{"compound": "CN(C)CCC(c1ccccc1)c1ccccn1", "note": "(stereo not given) [pheniramine] (10 µM)", "morphology score": -0.131}
{"compound": "N#Cc1ccncn1", "note": "[4-pyrimidinecarbonitrile] (10 µM)", "morphology score": 0.0783}
{"compound": "O=[N+]([O-])O[C@H]1CO[C@H]2[C@@H]1OC[C@H]2O[N+](=O)[O-]", "note": "[isosorbide-dinitrate] (10 µM)", "morphology score": 0.0765}
{"compound": "COc1cc(Oc2ccnc3cc(OC)c(OC)cc23)ccc1NC(=O)NC(C)c1nccs1", "note": "(stereo not given) (10 µM)", "morphology score": 0.332}
{"compound": "COCc1c(-c2ccc(NC(=O)Nc3cc(C(F)(F)F)ccc3F)c(F)c2)c2c(N)ncnn2c1CN1CCOCC1", "note": "(0.833333 µM)", "morphology score": 0.227}
{"compound": "N#Cc1ccc(N(Cc2ccc(Br)cc2)n2cnnc2)cc1", "note": "(10 µM)", "morphology score": 0.208}
{"compound": "CNC(=O)c1cc(COc2nnc(Nc3ccc(Cl)cc3)c3ccoc23)ccn1", "note": "[telatinib] (10 µM)", "morphology score": 0.0611}
{"compound": "COc1ccc([C@@H]2CC(=O)c3c(O)cc(O[C@@H]4O[C@H](CO[C@@H]5O[C@@H](C)[C@H](O)[C@@H](O)[C@H]5O)[C@@H](O)[C@H](O)[C@H]4O)cc3O2)cc1O", "note": "[hesperidin] (10 µM)", "morphology score": -0.132}
